These results are taken from PubChem BioAssay AID1159554 (Broad Institute, 2015).

Out of some 94,000 compounds screened, about 2,100 (2.2%) were called active. What follows is part of a selection rich in actives, with near analogues and random picks from the rest. A number with no mark means an inactive call. Rule as the data show it: active = activity change below about -80%; inconclusive = no clear call, values can overlap the other calls; inactive = above that.

This test is described as follows: P. falciparum Dd2 growth inhibitors, primary screen, SYBR Green fluorescence, single dose replicates (AID 1159554). Conditions: 72 h, at 10 µM, stronger effect = lower value.
Consider `C[C@@H]1CCCCO[C@H](CN(C)Cc2ccccc2)[C@@H](C)CN([C@@H](C)CO)C(=O)c2cc(NC(=O)Nc3ccc(F)cc3)ccc2O1`, for which the activity change is -73.3%.
To `Cc1cc(C(=O)Nc2cccc3c2O[C@@H](CN(C)Cc2ccncc2)[C@@H](C)CN([C@@H](C)CO)C3=O)n(C)n1` belongs 6.17%; to `CCCNC(=O)N1CC2(C1)CN(Cc1cccc(F)c1)[C@@H](CO)c1[nH]c3cc(OC)ccc3c12`, -63.2%; to `C[C@@H]1CN([C@@H](C)CO)C(=O)c2cc(NC(=O)Nc3cccc4ccccc34)ccc2O[C@@H](C)CCCCO[C@@H]1CN(C)S(=O)(=O)c1ccc(Cl)cc1`, -85.2% (active).
To `C[C@H]1CN([C@@H](C)CO)C(=O)Cc2cc(NC(=O)Nc3ccc4c(c3)OCO4)ccc2O[C@H]1CN(C)Cc1ccc(C(=O)Nc2ccccc2N)cc1` belongs -81.3% (active); to `CCCC#Cc1cnc2c(c1)C(=O)N([C@@H](C)CO)C[C@@H](C)[C@@H](CN(C)C(=O)c1ccccc1)O2`, -15.9%.
To `C[C@H](CO)N1C[C@H](C)[C@@H](CN(C)Cc2ccc(C(F)(F)F)cc2)OCc2ccccc2-c2c(n(C)c3ccccc23)C1=O` belongs -13.7%.
Consider `Cc1ccc(S(=O)(=O)Nc2ccc3c(c2)C(=O)N([C@H](C)CO)C[C@H](C)[C@H](CN(C)C(=O)Nc2ccc4c(c2)OCO4)OCCCC[C@@H](C)O3)cc1`, for which the activity change was 4.19%.
Then `C[C@@H]1CCCCO[C@H](CN(C)C(=O)Nc2ccc(C(F)(F)F)cc2)[C@H](C)CN([C@H](C)CO)C(=O)c2cc(NC(=O)Nc3ccc(C(F)(F)F)cc3)ccc2O1`, with -80.3% (active); and `C/C=C/c1ccc([C@@H]2[C@H](CO)N(CC3CCCC3)C23CN(C(=O)CC2CC2)C3)cc1`, with -85% (active).
Then `CC(=O)N(C)C[C@@H]1Oc2cc(-c3cncnc3)ccc2S(=O)(=O)N([C@@H](C)CO)C[C@H]1C`, with 21.6%; and `CCCNC(=O)N[C@@H]1CC[C@@H](CCn2cc(C3CC3)nn2)O[C@@H]1CO`, with 12.3%; and `COc1ccc2c3c(n(C)c2c1)[C@@H](CO)N(CC1CC1)CC31CN(C(=O)c2cccc(F)c2)C1`, with -33.2%.
To `C[C@@H]1CCCCO[C@H](CN(C)C(=O)Nc2ccccc2)[C@H](C)CN([C@H](C)CO)C(=O)c2cc(NC(=O)Nc3ccccc3)ccc2O1` belongs -88.7% (active); to `CCCN(C)C[C@H]1OCCCC[C@@H](C)Oc2ccc(NC(=O)Nc3ccc(F)cc3)cc2C(=O)N([C@@H](C)CO)C[C@H]1C`, -91.5% (active).
Consider `CCNC(=O)C[C@@H]1CC[C@@H]2[C@@H](COc3ccc(NC(=O)c4cccc(C(F)(F)F)c4)cc3C(=O)N2C)O1`, for which the activity change was -22.5%.
To `CC(C)NC(=O)Nc1ccc2c(c1)CC(=O)N([C@@H](C)CO)C[C@@H](C)[C@H](CN(C)CC1CC1)O2` belongs 1.75%; to `COc1ccc2c3c([nH]c2c1)[C@H](CO)N(C(=O)Nc1ccc(F)cc1)CC31CCN(CC2CCOCC2)CC1`, -81.3% (active); to `COc1ccc(NC(=O)Nc2ccc3c(c2)C(=O)N([C@H](C)CO)C[C@@H](C)[C@H](CN(C)CC2CCCCC2)OCCCC[C@@H](C)O3)cc1`, -85.2% (active).
Then `CCCc1cn(CC[C@H]2CC[C@@H](NC(=O)C3CCOCC3)[C@@H](CO)O2)nn1`, with -3.07%; and `C[C@H](CO)N1C[C@H](C)[C@H](CN(C)C(=O)C2CCCCC2)Oc2ncc(C#CC3CC3)cc2C1=O`, with -16.5%; and `COC(=O)N(C)C[C@H]1OCc2ccccc2-c2ccccc2C(=O)N([C@@H](C)CO)C[C@H]1C`, with 23.3%.
Then `Cc1ccc(S(=O)(=O)Nc2ccc3c(c2)C(=O)N([C@H](C)CO)C[C@H](C)[C@H](CN(C)Cc2ccc(C(=O)Nc4ccccc4N)cc2)OCCCC[C@@H](C)O3)cc1`, with -83.6% (active).
Turning to `C[C@@H]1CN([C@H](C)CO)C(=O)Cc2cc(NC(=O)Nc3ccc4c(c3)OCO4)ccc2O[C@H]1CN(C)Cc1ccc(C(=O)O)cc1`, the activity change is 21.4%.
For the compound `CC(C)CC#Cc1ccc2c(c1)O[C@H](CN(C)Cc1ccccc1F)[C@@H](C)CN([C@@H](C)CO)S2(=O)=O`, the activity change was -84.7% (active).
To `CCCC(=O)N1CC2(CN(C(=O)NC(C)C)C2)c2c([nH]c3cc(OC)ccc23)[C@@H]1CO` belongs 16.5%; to `O=C(Nc1ccccc1F)N1C[C@H]2[C@@H](c3ccccc31)[C@@H](CO)N2C(=O)Cc1cccnc1`, 13.8%; to `COc1ccc(NC(=O)Nc2ccc3c(c2)[C@H]2C[C@H](CC(=O)NC4CCCC4)O[C@@H](CO)[C@H]2O3)cc1`, 4.95%.
Turning to `C[C@@H]1CN([C@H](C)CO)S(=O)(=O)c2ccc(C#Cc3ccccc3F)cc2O[C@@H]1CN(C)C(=O)c1ccc2c(c1)OCO2`, the activity change is -67%.
To `CN1c2ccc(Br)cc2[C@@H]2[C@@H](CCN2C(=O)C2CCCCC2)[C@H]1CO` belongs 11.1%.
As for `C[C@@H]1CN([C@H](C)CO)C(=O)Cc2cc(NC(=O)Nc3ccccc3)ccc2O[C@@H]1CN(C)Cc1ccc(C(F)(F)F)cc1`, the activity change is 2.2%.
`C[C@H](CO)N1C[C@H](C)[C@H](CN(C)Cc2ccc(Cl)c(Cl)c2)OCCCC[C@H](C)Oc2ccc(NC(=O)NC3CCCCC3)cc2C1=O`: the activity change was -14.4%.
Then `CC(=O)N1[C@H](CO)[C@H](c2ccccc2)C12CN(C(=O)c1ccccn1)C2`, with -28.2%; and `CCS(=O)(=O)N1CC2(CN(Cc3cc(F)ccc3F)[C@@H](CO)c3c2c2ccc(OC)cc2n3C)C1`, with -72.9%.
To `Cc1ccc(S(=O)(=O)N(C)C[C@@H]2Oc3cc(C4=CCCC4)ccc3S(=O)(=O)N([C@@H](C)CO)C[C@@H]2C)cc1` belongs -71.1%.
Turning to `COc1ccc2c3c([nH]c2c1)[C@@H](CO)N(Cc1ccccc1F)CC31CN(C(=O)C2CC2)C1`, the activity change is -48%.
Turning to `O=C(Nc1ccc(F)cc1)N[C@H]1C=C[C@@H](CC(=O)N2CCOCC2)O[C@H]1CO`, the activity change is -16.7%.
As for `Cc1ccc(S(=O)(=O)N(C)C[C@@H]2OCc3ccccc3-c3c(n(C)c4ccccc34)C(=O)N([C@@H](C)CO)C[C@@H]2C)cc1`, the activity change is -89.8% (active).
Then `COc1ccc2c3c([nH]c2c1)[C@H](CO)N(C(=O)C1CCC1)CC31CCN(Cc2cccc(F)c2)CC1`, with -43.8%.
Then `CN1C(=O)c2cc(NC(=O)C3CCCC3)ccc2OC[C@H]2O[C@H](CC(=O)NCc3ccccc3F)CC[C@H]21`, with -16.4%; and `COc1ccc(S(=O)(=O)N(C)C[C@@H]2OCCCC[C@H](C)Oc3ccc(NC(=O)Nc4ccccc4)cc3C(=O)N([C@@H](C)CO)C[C@H]2C)cc1`, with -79.2%.
To `C/C=C/c1cnc2c(c1)C(=O)N([C@H](C)CO)C[C@@H](C)[C@H](CN(C)Cc1cccc(C(=O)O)c1)O2` belongs 27.8%; to `C[C@H](CO)N1C[C@H](C)[C@@H](CN(C)C(=O)Nc2ccccc2)Oc2c(NC(=O)CCCCCC(=O)Nc3ccccc3N)cccc2C1=O`, -26.6%.
For `CCS(=O)(=O)N1[C@H](CO)[C@@H](c2ccccc2)C12CN(C(=O)c1ccccc1F)C2`, the activity change is -5.45%.
With `CCC(=O)N(C)C[C@H]1Oc2ncc(C#CC(C)C)cc2C(=O)N([C@@H](C)CO)C[C@H]1C`, the activity change is 34.1%.
To `O=C([C@@H]1[C@@H](CO)[C@@H]2Cn3c(ccc(-c4cncnc4)c3=O)[C@@H]2N1C(=O)C1CCC1)N1CCCCC1` belongs 34%.
To `C[C@H](CO)N1C[C@H](C)[C@@H](CN(C)S(C)(=O)=O)Oc2c(NC(=O)c3ccc(-c4nccs4)cc3)cccc2C1=O` belongs -4.15%; to `CC(C)CC#Cc1ccc([C@@H]2[C@@H](CO)N3C(=O)CN(C(=O)Nc4ccc(F)cc4)C[C@H]23)cc1`, -28.4%.
With `CC(C)(C)[S@](=O)N1Cc2cc(C(=O)N3CCCCC3)nc(-c3cccc(Br)c3)c2[C@@H]1CCO`, the activity change was -2.81%.
Then `Cn1cnc(S(=O)(=O)N2C[C@@H](O)COC[C@@H]3O[C@H](CC(=O)NC4CCC4)CC[C@H]32)c1`, with 8.29%; and `CCCNC(=O)[C@@H]1[C@@H](CO)[C@@H]2Cn3c(ccc(-c4ccccc4F)c3=O)[C@H]1N2CC1CC1`, with 4.78%; and `CCCNC(=O)N1C[C@H]2[C@@H](c3ccccc31)[C@@H](CO)N2C(=O)NCCC`, with -1.9%.
As to `COc1ccc2c3c(n(C)c2c1)[C@H](CO)NCC31CN(S(=O)(=O)c2cccc(C)c2)C1`, the activity change is 21.6%.
To `O=C(C[C@@H]1CC[C@@H]2[C@H](COC[C@H](O)CN2C(=O)c2ccncc2)O1)NCc1cc(F)cc(F)c1` belongs 1.9%.
To `O=C(C[C@H]1CC[C@@H](NC(=O)CC2CC2)[C@@H](CO)O1)NCc1ccccc1` belongs 10.8%; to `O=C(Cc1ccccc1)N1C[C@@H]2[C@H](c3ccccc31)[C@@H](CO)N2C(=O)C1CC1`, -0.357%.
